This note sets out measurements from the supplement of paper PMC10127200.

Structures can show the parent of a compound that is named as a salt.

In the experiment the test system is OVCAR4. The experiment is described as follows: Euclidean distance of Cell Painting phenotypic profile (signed KS, 77 features) to DMSO centroid (dimensionless distance); higher = stronger phenotypic change vs DMSO (phenoactivity). The note with it: 48 h; 5 or 10 uM (library dependent). In short, it runs like this:
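Phenoactivity is computed as Euclidean distance to the median vehicle profile. The profiles, drawn from 77 Harmony features scored as signed Kolmogorov-Smirnov statistics versus same-plate vehicle wells, were corrected for plate position, correlation-weighted and replicate-averaged at the top dose. Stained cells were imaged confocally at 20X (9 fields/well) after 48 h with library compounds at 10 or 5 uM, 0.1% DMSO final, in five cancer lines and a healthy fibroblast line.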
Regarding `CN1c2ccccc2C(NCCCCCCC(=O)O)c2ccc(Cl)cc2S1(=O)=O` (stereo not given) [Tianeptine sodium], the Euclidean distance was found to be 1.36. Compound `CC(C)=CCOc1c2occc2cc2ccc(=O)oc12` [Imperatorin] had an Euclidean distance of 1.32. On to `Cc1cccc(C)c1NC1=NCCCS1` [Xylazine], for which the Euclidean distance came to 0.579. Under `CC(C)NCC(O)c1ccccc1Cl` (stereo not given) [Clorprenaline HCl] stands 1.29. For the compound `CCC1(c2cccc(O)c2)CCCCN(C)C1` (stereo not given) [Meptazinol HCl], the Euclidean distance came out at 0.921. As to `C[C@@H]1CC[C@@]2(OC1)O[C@H]1C[C@H]3[C@@H]4CC=C5C[C@@H](O[C@@H]6O[C@H](CO)[C@@H](O[C@@H]7O[C@@H](C)[C@H](O)[C@@H](O)[C@H]7O)[C@H](O)[C@H]6O[C@@H]6O[C@@H](C)[C@H](O)[C@@H](O)[C@H]6O)CC[C@]5(C)[C@H]4CC[C@]3(C)[C@H]1[C@@H]2C` [Dioscin], the Euclidean distance worked out at 4.63. On to `COc1ccc(OC)c(C(O)C(C)N)c1` (stereo not given) [Methoxamine HCl], for which the Euclidean distance is 1.41. Regarding `C#C[C@]1(OC(=O)CCCCCC)CC[C@H]2[C@@H]3CCC4=CC(=O)CC[C@@H]4[C@H]3CC[C@@]21C` [Norethisterone Enanthate], the Euclidean distance was 1.22. Regarding `O=C1CCC[C@@H]2[C@H]3CCCN4CCC[C@@H](CN12)[C@@H]34` [(+)-Matrine], the Euclidean distance worked out at 0.759. Under `O=C(NCC1CCOCC1)c1cnc(Nc2ccc(Cl)cc2Cl)nc1C(F)(F)F` stands 3.11; under `CN1C[C@H](C(=O)N[C@]2(C)O[C@@]3(O)[C@@H]4CCCN4C(=O)[C@H](Cc4ccccc4)N3C2=O)C[C@@H]2c3cccc4[nH]cc(c34)C[C@H]21` [Dihydroergotamine Mesylate], 1.25. In the case of `C=C1[C@@H](C)[C@H]2[C@H](Cc3ccccc3)NC(=O)[C@]23[C@H](OC(C)=O)/C=C/[C@@](C)(O)C(=O)[C@@H](C)C/C=C/[C@H]3[C@@H]1O` [Cytochalasin D], the Euclidean distance was 3.87. Take `CCC12C=CCN3CC[C@@]4(c5ccc(OC)cc5N(C)[C@H]4[C@@](O)(C(=O)OC)[C@@H]1OC(C)=O)[C@@H]32` (stereo not given in full) [Vindoline]: the Euclidean distance came to 0.946. For `NCC(O)c1ccc(O)cc1` (stereo not given) [(+.-)-Octopamine HCl] the value was 1.03; for `COC(=O)[C@@H](N)CCCNC(=N)N[N+](=O)[O-]`, 0.995. Compound `CC[C@@]1(O)C[C@H](O[C@H]2C[C@H](N(C)C)[C@H](O)[C@H](C)O2)c2c(cc3c(c2O)C(=O)c2c(O)cccc2C3=O)[C@H]1C(=O)OC` [Aclacinomycin] registered an Euclidean distance of 3.12. As for `CCC(COC(=O)c1cc(OC)c(OC)c(OC)c1)(c1ccccc1)N(C)C` (stereo not given) [Trimebutine], the Euclidean distance was found to be 0.747. The compound `CC(C)OC(=O)[C@H](C)N[P@](=O)(CO[C@H](C)Cn1cnc2c(N)ncnc21)Oc1ccccc1` [Tenofovir Alafenamide (GS-7340)] gave an Euclidean distance of 1.58. `Cl[TeH]1(Cl)(Cl)OCCO1.N`: the Euclidean distance came to 2.09. Compound `N.N.[Cl][Pt][Cl]` [Cisplatin] gave an Euclidean distance of 0.788. Turning to `CC(=O)O[C@H]1C[C@@H]2CC[C@@H]3[C@H](CC[C@@]4(C)[C@H]3C[C@H]([N+]3(C)CCCCC3)[C@@H]4OC(C)=O)[C@@]2(C)C[C@@H]1[N+]1(C)CCCCC1` [Pancuronium dibromide], the Euclidean distance is 1.42. For the compound `CC[N+](C)(CC)CCOC(=O)C(O)(c1ccccc1)c1ccccc1` [Methylbenactyzine Bromide], the Euclidean distance is 1.45.

`COc1ccc2[nH]cc(CCN)c2c1` [5-Methoxytryptamine] gave an Euclidean distance of 0.882. Turning to `O=C(C[S+]([O-])C(c1ccccc1)c1ccccc1)NO` (stereo not given) [Adrafinil], the Euclidean distance is 1.57. Take `CC(C)(C)c1cc(C=C(C#N)C#N)cc(Br)c1O`: the Euclidean distance worked out at 1.52. Under `CC(C)(O)C(Cl)(Cl)Cl` [Chlorobutanol] stands 2.

For `CCOC(=O)c1cncn1[C@H](C)c1ccccc1` [Etomidate], the Euclidean distance is 1.9.

Consider `CC1(C)C(C=C(Cl)Cl)C1C(=O)OCc1cccc(Oc2ccccc2)c1` (stereo not given) [Permethrin], for which the Euclidean distance came out at 1.43. Consider `CC[C@H](C)[C@@H]([C@@H](CC(=O)N1CCC[C@H]1[C@H](OC)[C@@H](C)C(=O)N[C@H](C)[C@@H](O)c1ccccc1)OC)N(C)C(=O)[C@@H](NC(=O)[C@@H](NC)C(C)C)C(C)C` [Monomethyl auristatin E (MMAE)], for which the Euclidean distance turned out to be 3.16. As for `O=c1[nH]c2ccccc2n1CCCN1CCC(n2c(=O)[nH]c3cc(Cl)ccc32)CC1` [Domperidone], the Euclidean distance came out at 1.67. Under `Fc1cc(F)c2c(c1)[C@H]1C=CC[C@H]1C(c1cccnc1)N2` (stereo not given in full) [Golgicide A] stands 0.985; under `Nc1ccncc1` [4-Aminopyridine], 0.946; under `C[C@@H]1[C@H](O)[C@@H](C)/C=C/C=C/CC/C=C/C=C/C=C/C=C/[C@H](O[C@H]2O[C@@H](C)[C@H](O)[C@@H](N)[C@H]2O)C[C@@H]2O[C@](O)(C[C@@H](O)[C@H](O)CC[C@@H](O)C[C@@H](O)C[C@@H](O)CC(=O)O[C@H]1C)C[C@H](O)[C@H]2C(=O)O` [Nystatin (Fungicidin)], 1.06. For `CN1CCN(c2nc3ccccc3nc2Cl)CC1` the value was 1.52; for `CC(C)(C)[C@]1(O)CC2OC(=O)CC23C(=O)OC2OC(=O)[C@H](O)C231` (stereo not given in full) [Bilobalide], 1.47.
